Screening data from PubChem.
FLuc inh = Photinus pyralis luciferase inhibition | P08659 | purified P. pyralis luciferase, luminescence, biochemical | Potency, µM (doses to about 115 µM), actives largely listed as inhibitors | 76,000 compounds, 2.5% hits | AID 1347043; also: nearly all actives have a fitted effect of over 65% in size
Target sequence (P08659 whole entry, looked up): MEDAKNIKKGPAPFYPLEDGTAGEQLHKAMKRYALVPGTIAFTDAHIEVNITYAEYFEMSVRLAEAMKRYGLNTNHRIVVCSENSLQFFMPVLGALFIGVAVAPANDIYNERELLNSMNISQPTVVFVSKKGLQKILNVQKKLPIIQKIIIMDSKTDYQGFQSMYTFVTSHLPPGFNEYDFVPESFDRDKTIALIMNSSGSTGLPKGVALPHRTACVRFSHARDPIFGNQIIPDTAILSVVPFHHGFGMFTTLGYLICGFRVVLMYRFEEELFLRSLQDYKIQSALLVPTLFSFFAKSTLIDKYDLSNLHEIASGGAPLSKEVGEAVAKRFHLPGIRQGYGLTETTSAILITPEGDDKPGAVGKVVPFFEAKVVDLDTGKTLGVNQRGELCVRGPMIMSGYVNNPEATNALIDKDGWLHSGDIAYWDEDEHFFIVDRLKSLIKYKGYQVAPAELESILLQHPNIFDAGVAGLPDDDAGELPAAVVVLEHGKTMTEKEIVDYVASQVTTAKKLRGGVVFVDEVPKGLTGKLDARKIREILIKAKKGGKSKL
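Biochemical qHTS: compound (6-point titration) added to 10uM D-luciferin plus 10uM ATP in Tris acetate pH 7.5 buffer with Mg, Tween-20 and BSA, then purified enzyme at 10nM; light output imaged.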
hNpr1 antagonist = blocks ANP-stimulated signaling of human Npr1 receptor; HEK293 hNpr1 GloSensor cGMP, ANP-stimulated luminescence; AID 1347048; 76,000 compounds, 1.6% hits; Potency, µM (highest dose often 46.3 µM), usual class: inhibitors; calls by dose curve; also: nearly all actives have a fitted effect of over 60% in size
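HEK293 cells stably expressing human Npr1 and cGMP GloSensor pGS-40F, loaded 2 h with 2% GloSensor reagent, given compound 30 min at room temperature. Luminescence read before and 20 min after 0.1 nM hNppA.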
HEK cytotox = cytotoxic compounds in HEK 293 cells. HEK 293 viability, ATP luminescence (CellTiter-Glo), 48-72 h. Potency, µM (top dose mostly 115 µM), actives largely listed as inhibitors. 94,000 compounds, 6.6% hits. AID 1345083; also: nearly all actives have a fitted effect of over 60% in size
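HEK 293 cells at 250 cells/well were exposed to compounds by pintool transfer for 48 or 72 hr at 37 degree Celsius, 5% CO2. Viability was read as ATP-coupled luminescence with CellTiter-Glo after 10 min at room temperature.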
NIH3T3 tox = NIH 3T3 cell cytotoxicity. NIH 3T3 viability, CellTiter-Glo ATP luminescence, 48-72 h. Potency, µM (doses to about 96.7 µM), usual class: inhibitors. 94,000 compounds, 4.3% hits; also: nearly all actives have a fitted effect of over 55% in size
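Cytotoxicity is measured as loss of cellular ATP: NIH 3T3 cells (400/well) are exposed to compound for 48 or 72 hr at 37 °C, then CellTiter-Glo luminescence is imaged after 10 min at room temperature.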
Numbers stand for hits; – = inactive; ? = inconclusive; · = no result given. The list is not random: actives were taken first. Their share in the collection is about 11%. Unless noted, calls follow the shape of the dose curve; as a rule, active = well fitted curve in the direction sought with a large enough effect; inconclusive = small, poorly fitted or top-dose-only effect, or another doubt; inactive = no such curve, though single readings can be large; an effect the other way counts as inactive or inconclusive.

SMILES	FLuc inh	hNpr1 antagonist	HEK cytotox	NIH3T3 tox
O=C1c2cnc(-c3cccc(CO)c3)nc2OCCN1Cc1ccccc1	18µM	–	?	?
O=C(Nc1ccccc1)Nc1ccc([C@H]2OCC(=O)N(Cc3ccccc3)[C@@H]2CO)cc1	?	–	71µM	89µM
Cc1nn(-c2ccc(C(C)C)cc2)c(C)c1[C@@H]1C=C[C@@H](NC(=O)NC2CCCCC2)C1	7.9µM	?	?	?
COc1ccc(Nc2ccnc(N3CCC(NC(=O)c4ccccc4OC)CC3)n2)cc1	·	·	50µM	?
CC(=O)Nc1cc(-c2cccnc2)nn1-c1ccccc1	·	·	–	–
Cc1ccc([S+](=O)([O-])NC2CCCN(c3ccc4nnc(-c5ccccc5)n4n3)C2)cc1 (configuration not stated)	·	·	25µM	?
COc1ccc(-c2cccc(C(=O)N3CCN([S+](=O)([O-])c4c(C)noc4C)CC3)c2)nn1	·	·	–	?
CCOc1ccc(-c2cc3c(=O)n(CCNC(=O)Cc4ccccc4C)ccn3n2)cc1	?	–	?	–
COc1ccc(NC(=O)c2ccc3c(c2)N(S(C)(=O)=O)CC3)cc1Cl	1µM	?	?	–
O=C(NCCN[S+](=O)([O-])c1ccccc1)c1cccc(-c2ccsc2)c1	·	·	50.1µM	?
CCc1nc(-c2c3n(c(=O)n(Cc4ccc(C(=O)OC)cc4)c2=O)CCCC3)no1	–	–	–	–
CC(=O)N1CCN(c2ncnc3c2CN(C2CCCC2)C(=O)CN3C)CC1	·	·	–	–
O=C(Cc1ccccc1)N1CCC2(CC1)CC(N(Cc1ccc(F)cc1)C1CC1)CCO2 (configuration not stated)	–	–	?	?
O=C(NC1CC1)c1nc(-c2ccccc2)c2ccccn12	–	–	63.1µM	?
C[C@H]1CCCN1C(=O)c1nnc(COc2ccc(C#N)cc2)n1-c1cccnc1	–	–	?	40µM
Cc1nn(-c2ccccc2)c2c1C(C)N(C1CCN(C(=O)c3cccc(C(F)(F)F)c3)C1)C2=O (configuration not stated)	·	·	35.5µM	?
COc1cccc(C(=O)N2CCN(c3nccc(Nc4ccccc4Cl)n3)CC2)c1	·	·	35µM	?
Cc1ccc(S(=O)(=O)Nc2nc3c(s2)C[C@]2(C)CC[C@@H]4[C@H](OC(=O)[C@H]4C)[C@H]2[C@@H]3C)cc1	?	–	–	–
CO[C@H]1[C@H](NC(=O)c2cc(C)nn2C)c2ccccc2C12CCNCC2	–	–	–	–
COCCC(=O)N1Cc2ccccc2OC2(CCN(C(C)C)CC2)C1	–	–	–	–
CSCC(=O)N1C[C@@H](NC(=O)Nc2ccc(F)cc2F)C[C@H]1C(=O)N[C@@H](Cc1cccs1)C(N)=O	–	–	–	–
CCOc1cc(C(=O)NC2CCN(c3cc(-c4ccc(OC)cc4)[nH]n3)C2)cc(OCC)c1OCC (configuration not stated)	–	–	40µM	22µM
O=C(NC1CC1)c1ccccc1OC1CN(Cc2cccc(F)c2)C1	–	–	?	–
Cn1cc(CN2C[C@@H](F)[C@@H](OCc3nc4ccccc4[nH]3)C2)c2ccccc21	–	–	100µM	?
Cc1ccc(-c2nn(-c3cccc(F)c3)cc2CN(C)CCO)o1	?	–	–	–
SMILES	FLuc inh	hNpr1 antagonist	HEK cytotox	NIH3T3 tox
COc1cc(Nc2nc(-c3ccccc3F)no2)cc(OC)c1OC	?	–	31.6µM	?
Cc1cc(=O)n(CC(=O)Nc2ccccc2)c(N2CCc3ccccc3C2)n1	–	–	31.6µM	?
c1cc(CN2CCNc3cc(-c4ccsc4)ncc3C2)ccn1	?	–	?	–
O=C(NCc1ccc(F)c(F)c1)c1ccc2nnc(-c3cccc(C(F)(F)F)c3)n2c1	·	·	32µM	25µM
CC(C)CNC(=O)C(C)(C)Oc1nn(C(C)C)c2ccc(CN3CCOCC3)cc12	–	–	?	?
Cc1ccccc1OCc1nc(C2CN(C(=O)c3cc4ccccc4[nH]3)C2)no1	?	–	?	–
C#CCNC(=O)c1cccc(-c2ccc(OC)nn2)c1	·	·	–	?
O=C(NCCCc1ccccc1)C1CCCN1C(=O)c1cccc(-c2cccnc2)c1 (configuration not stated)	·	·	–	?
COc1ccccc1C(=O)N1CCC2(CC1)C(=NC1CCCCC1)NC(=O)N2c1cc(F)cc(F)c1	·	·	–	–
CC(C)C[C@@H]1N[C@H](C(=O)NC2CCC2)Cc2cn(Cc3ccccn3)c3cccc1c23	–	–	28.2µM	35.5µM
CC1(C(=O)NCc2ccncc2)CCCc2cnc(NCc3ccccc3)nc21 (configuration not stated)	–	–	89.1µM	25.1µM
CCCc1noc(-c2cccn3c(CNC(=O)c4ccc(C(C)(C)C)cc4)nnc23)n1	–	–	?	40µM
Cc1ccc(CC(=O)N2CCCN(S(C)(=O)=O)c3ccccc32)cc1	–	–	–	18µM
COc1ccc(OC)c(CN2CCCn3nc(C)c(-c4ccnn4C(C)C)c32)c1	–	–	?	–
Cn1c2c(c3ccccc31)CN(C(=O)Nc1ccccc1F)CC2	?	–	44.7µM	35.5µM
CC1(C(=O)NCc2cccnc2)CCCc2cnc(Nc3ccccc3F)nc21 (configuration not stated)	–	–	?	?
FC(F)(F)c1ccc(O[C@H]2COCCN(CC3CCCC3)C2)cc1	–	–	112µM	89.1µM
C=CCn1cc2c3c(cccc31)[C@H](CC(C)C)N[C@H](C(=O)NCCCN1CCCC1=O)C2	–	–	39.8µM	?
COCCCn1c(=O)c(C(=O)NC(C)C)nc2cccnc21	·	·	–	–
CC1=C[C@@H](CNC(=O)c2ccncc2)[C@H](C(C)C)C[C@H]1CC(=O)N1CCN(C)CC1	20µM	–	–	–
O=C(Cc1cccc(Cl)c1)NC1CCCN(c2ccc3nnc(C4CC4)n3n2)C1 (configuration not stated)	·	·	–	–
COc1ccc(C(=O)N2CCN3CCS(=O)(=O)N(C4CC4)C(=O)C3C2)c(OC)c1 (configuration not stated)	·	·	–	–
Cc1ccc2c(n1)OC(COc1ccccc1)CN(c1ccccc1)C2=O (configuration not stated)	·	·	?	–
O=C1c2cnc(-c3ccc(Oc4ccccc4)cc3)nc2OCCN1CC1CC1	?	7.1µM	?	28µM
Cc1oc2c(c1C(=O)N1CCN(c3ccccc3)CC1)CN(Cc1ccccc1)CC2	–	–	?	?
COc1ccc2[nH]c(CN3CCC(CCC(=O)NCc4ccc(F)cc4)CC3)c(C)c2c1	–	–	28µM	?
O=C(c1cccs1)N1CCOc2ccc(N3CCCC3)cc2C1	·	·	17.8µM	?
Cc1ccc(-c2c(C(=O)NCCc3ccc(Cl)cc3)nc3sccn23)cc1	·	·	35µM	?
CC1(NC(=O)C2CC2)CN(Cc2nc(-c3ccc(Oc4ccccc4)cc3)cs2)C1	?	8.9µM	35µM	?
Cn1ncc2c(C(=O)NC3CCC3)cc(-c3ccc(C(F)(F)F)cc3)nc21	·	·	39.8µM	35.5µM
